Screening data as filed in PubChem BioAssay.
aSyn 5UTR act = Activators via SNCA 5'UTR binding, MLPCN. alpha-synuclein 5'UTR reporter, activators screen. activity score, % (tested at 7.5 µM), hits read low. 300,000 compounds, 7.1% hits. AID 1814, 2009; in the data active means activity score below about -60%
The depositor's hits bear a star. These entries were drawn from the full list.

SMILES | aSyn 5UTR act
O=C(Nc1cnc2ccccc2c1)N1CCCCC1 | -74*
CC(=O)NC(c1ccc(Cl)cc1Cl)c1ccc2cccnc2c1O (stereo not drawn) | 86
Cc1ccc2c(Cl)c(C(=O)Nc3cccnc3)sc2c1 | -73*
Cc1csc(NC(=O)c2ccc3c(=O)n4c(nc3c2)CCCCC4)n1 | -139*
COc1ccc(C(=O)Nc2cccc3cccnc23)cc1OC | -72*
CC(/C=N/NC(=O)Cc1cccs1)=C\c1ccccc1 | -156*
CC1CCCN(C(=O)CSc2nc3ccccc3o2)C1 (stereo not drawn) | -99*
CCNc1nc(-c2ccc(OC(F)F)cc2)c(C)s1 | -72*
O=C(C[n+]1ccc(C(=O)N/N=C/c2ccc(OCc3ccccc3)cc2)cc1)c1ccccc1 | -138*
CCn1c(-c2ccccc2)csc1=Nc1ccc(O)cc1 | -139*
O=C(Nc1ccc(Cl)cn1)C1COc2ccccc2O1 (stereo not drawn) | -137*
O=C(Nc1cccc(O)c1)c1noc2c1CCCCC2 | 57
COCCN=C1NN=C(c2ccc(C)c([N+](=O)[O-])c2)CS1 | -108*
CCCOc1cccc(C(=O)Nc2ccc(Br)cc2F)c1 | -161*
CC1=CC(c2ccccc2)=Nc2ccc(C)cc2N1 | -151*
CCN1CC(O)=C(c2nc3ccccc3s2)C1=N | -70*
Cc1nc2cc(NC(=O)c3ccc(S(=O)(=O)N(C)c4ccccc4)cc3)ccc2o1 | -132*
Fc1ccc(N/N=C/c2ccncc2)c(F)c1 | -177*
CN(C)/C=C/C(=O)c1ccc(-n2cccc2)cc1 | -88*
Cc1ccc(NC(=S)/C(=C(\[O-])c2ccc(C)c([N+](=O)[O-])c2)[n+]2ccccc2)cc1C | -158*
Cn1c(C(=O)NCc2ccccn2)cc2c(=O)n3ccccc3nc21 | -89*
CCCCCN1C=CC(=C2C(=O)c3ccccc3C2=O)C=C1 | 113
N#Cc1c(/N=C/c2cccs2)sc2c1CCCCC2 | -186*
COc1ccc(-c2noc(CCC(=O)Nc3cc(Cl)c(OC)cc3OC)n2)cc1 | -65*
CCn1c(NC(=O)c2cccs2)nc2ccccc21 | -89*
SMILES | aSyn 5UTR act
N#Cc1c(NC(=O)C2CCCO2)sc2c1CCCCCC2 (stereo not drawn) | -98*
CC(=O)Nc1ccc2c(c1)C(=O)c1ccccc1C2=O | -185*
c1ccc(CSc2nnc(-c3ccco3)n2Cc2ccco2)cc1 | -107*
COc1ccccc1-c1noc(-c2ccccc2)n1 | -126*
O=C(Nc1ccc2c(c1)nc1n2CCOC1)C1CCCCC1 | -106*
CC1=NN(c2ccccc2)C(=O)/C1=C/c1c(O)n(-c2ccc(F)cc2)[nH]c1=O | -134*
O=C(NCc1cccnc1)c1ccc(-c2ccccc2[N+](=O)[O-])o1 | -64*
CCn1c(SCC(O)c2ccccc2)nnc1-c1ccccc1 (stereo not drawn) | -70*
Cc1c(-c2ccc(Br)cc2)nc2ccccn12 | -181*
Oc1ccc(N=Nc2ccccc2C(F)(F)F)c2cccnc12 | 72
CC(C)(C)c1ccc(OCC(=O)N/N=C/c2cc(Br)ccc2OC(=O)c2ccco2)cc1 | 83
Cc1ccc(NC(=O)N2CCc3ccccc3C2)c(C)c1 | -76*
c1ccc(N/N=C2\CCCc3ccccc32)nc1 | -75*
COc1cc2c(cc1OC)-c1cc(NC3CCCCCCC3)nc(=O)n1CC2 | 70
Cc1c(C(=O)OC(C)C)sc(N)c1C(=O)OC(C)C | -120*
Oc1ccccc1N=Cc1sc2ccccc2c1Cl | -104*
O=C(Nc1ccc(N2CCCCC2)cc1)c1cccnc1 | -149*
Oc1[nH]c2ccc(Br)cc2c1N=Nc1ccc(C(F)(F)F)cn1 | -68*
COc1cccc(Nc2nc(-c3cccc(N4C(=O)c5ccccc5C4=O)c3)cs2)c1 | -62*
Oc1ccc(/C=C/c2ccnc3ccccc23)cc1 | -112*
c1ccc(-c2noc(-c3ccc4ccccc4c3)n2)nc1 | 113
COc1ccc2oc(-c3ccc(C)c(NC(=O)c4ccc(N5CCOCC5)c([N+](=O)[O-])c4)c3)nc2c1 | -95*
Cc1ccc(-n2cnc3c(sc4nccc(N(C)C)c43)c2=O)cc1 | -132*
CC(=O)c1ccc(OC(C)c2nc3ccccc3s2)cc1 (stereo not drawn) | -89*
Cc1nn2c(N)c(-c3ccccc3)cnc2c1-c1ccc(Cl)cc1 | -193*
SMILES | aSyn 5UTR act
C=CCN1N=C(/C=C/c2ccc(OC)cc2)CCC1=O | -84*
CCCCc1nc2cc(C(=O)N(C)C3CCOCC3)ccc2o1 | -165*
N/C(=N\OC(=O)c1ccc(Cl)cc1)c1cccnc1 | -187*
Cc1ccc2[nH]c(C(=O)N3CCCCC3)cc2c1 | -98*
Cc1nc2c(s1)sc1ccccc12 | -76*
c1ccc(-c2cc3n(c2)CCc2ccccc2-3)cc1 | -135*
S=c1[nH]c(-c2ccccc2)cn1/N=C/c1ccccc1Br | -83*
Nn1c(SCc2ccccc2F)nnc1-c1ccccn1 | -125*
COc1ccc(/C=C/c2noc(-c3ccccc3O)n2)cc1 | -93*
CCOc1ccccc1-c1nn2c(Cc3ccccc3)nnc2s1 | -66*
Cc1ccc(NC(=O)CN(C)C(=O)Cn2ncc(Cl)c(Cl)c2=O)cc1 | 82
Cc1ccc2nc3ccc(N4CCCC4)nn3c(=O)c2c1 | -163*
COc1ccc(OC)c(C(=O)NC2CC(C)(C)Cc3c2cnn3-c2ccccc2)c1 (stereo not drawn) | 67
c1ccc2c(-c3csc(-c4ccncc4)n3)c[nH]c2c1 | -141*
CC(=O)n1nc(-c2ccc(C)cc2)nc1NCc1ccco1 | -161*
Cc1ccccc1CSc1ccc(-c2ccc3c(c2)OCO3)nn1 | -83*
O=C(Nc1ccc(Cc2ccncc2)cc1)C1CCC(N2C(=O)C3C4C=CC(C5CC45)C3C2=O)CC1 (stereo not drawn) | -62*
O=C(Nc1ccc(N2CCN(C(=O)c3ccccc3F)CC2)cc1)c1cncc(Br)c1 | -74*
Cc1ccc(C(=O)Nc2nnn(C)n2)cc1 | -76*
CC1=NN(c2nc(-c3ccc(C)cc3)cs2)C(=O)C1N=Nc1ccccc1O (stereo not drawn) | 63
Cc1ccc(O)c(NC(=S)NC(=O)/C=C/c2ccco2)c1 | -170*
O=C1C(Cl)=C(NCCN2CCCCC2)C(=O)c2ccccc21 | 54
CCC(C)N1CC(O)=C(c2nc3ccccc3[nH]2)C1=N (stereo not drawn) | -80*
COc1cc(OC)cc(C(=O)Nc2ccc3c(c2)OCCO3)c1 | -123*
COc1ccc(N=Nc2c(N)n[nH]c2N)cc1 | -85*
SMILES | aSyn 5UTR act
O=C(Nc1nc2ccccc2[nH]1)c1cccs1 | -91*
Cc1ccc(C(=O)Nc2ccc([N+](=O)[O-])cn2)o1 | -93*
COc1ccccc1OCCCCOc1ccccc1F | -71*
Cc1ccc(-c2nc3ccccc3s2)cc1S(=O)(=O)N1CCCC1 | -63*
Cc1csc(NC(=O)CSc2nnc(-c3ccncc3)o2)n1 | -99*
CN1/C(=C\C(=O)c2cccnc2)Sc2ccccc21 | -94*
COc1ccc(CCN2CCC(Nc3nc4ccccc4n3Cc3ccc(F)cc3)CC2)cc1 | 103
COc1cc(Cl)ccc1OCc1cc(C(=O)NCc2cc(C(C)C)no2)no1 | -147*
COc1cccc(C(=O)Nc2ccc(C3CC3(Cl)Cl)cc2)c1 (stereo not drawn) | -169*
CCN(Cc1ccc(OC)c(F)c1)C(=O)CCl | -74*
O=C(Nc1ccc(-c2cn3ccccc3n2)cc1)c1cccs1 | -129*
O=C(Nc1ccc(N2CCN(C(=O)c3cccs3)CC2)cc1)c1ccc([N+](=O)[O-])o1 | 106
O=C(O)CN1C(=O)/C(=C\c2cccc(OCc3ccc(Cl)cc3Cl)c2)SC1=S | -106*
CC(=O)N/C(=N\c1nc(C)cc(C)n1)Nc1ccc2ccccc2c1 | -166*
c1ccc(-c2csc(Nc3cccnc3)n2)nc1 | -218*
COc1ccc2c(c1)Cc1sc(NC(C)=O)nc1-2 | -169*
CCCC(C)C(=O)Nc1nc(C)c(-c2csc(Nc3cc(OC)ccc3OC)n2)s1 (stereo not drawn) | 60
